# Data as given in PubChem BioAssay.
# Values without a mark were called inactive. How the calls were made is not given here.
# Biological target: Pantothenate synthetase (Mycobacterium tuberculosis (strain ATCC 25618 / H37Rv)) (UniProt P9WIL5)
# Assay: Coupled enzyme confirmation of inhibitors against recombinant Mtb PanC (AID 375);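 further: 0% = full reaction with vehicle and 100% = no enzyme background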
# Conditions: coupled enzyme assay; at 10 µM, stronger effect = higher value
# Sequence of Pantothenate synthetase (Mycobacterium tuberculosis (strain ATCC 25618 / H37Rv)) (P9WIL5 whole entry, looked up): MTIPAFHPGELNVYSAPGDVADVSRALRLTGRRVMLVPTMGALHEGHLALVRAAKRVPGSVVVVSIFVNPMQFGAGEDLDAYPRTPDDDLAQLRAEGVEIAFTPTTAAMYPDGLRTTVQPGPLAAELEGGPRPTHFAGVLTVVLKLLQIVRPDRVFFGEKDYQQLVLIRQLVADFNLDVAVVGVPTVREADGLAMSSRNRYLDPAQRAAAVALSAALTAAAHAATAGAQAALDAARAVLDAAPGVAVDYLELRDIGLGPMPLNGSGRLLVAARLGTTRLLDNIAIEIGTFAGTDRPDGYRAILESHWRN
row,SMILES,inhibition [%]
1,CC(=O)N(C(C)=O)c1cccc2c(N(C(C)=O)C(C)=O)cccc12,1
2,O=C(CSc1nnc(-c2ccccn2)n1Cc1ccccc1)N1CCCC1,0
3,Nc1nc2sc3c(c2c(=O)s1)CCCC3,0
4,CC1Cc2ccccc2N1C(=O)Cc1cccs1 (centres undefined),3
5,CCOC(=O)N1CCN(C(=O)c2cnn(-c3ccccc3)c2NC(=O)c2ccccc2F)CC1,0
6,CN1CCc2nc(SCC(=O)Nc3ccc(F)cc3)c(C#N)cc2C1,8
7,Cc1ccc(Cl)cc1NC(=O)CSc1nnc(C)n1-c1ccccc1,0
8,COc1ccc(CN(Cc2cc3cc4c(cc3[nH]c2=O)OCO4)C(=O)NC2CCCCC2)cc1,3
9,CCc1nc(SCC(=O)Nc2nccs2)c2oc3ccccc3c2n1,0
10,O=C(CSc1ncccn1)c1ccccc1Br,7
11,O=C(NC1CCS(=O)(=O)C1)N1CCCCC1 (centres undefined),7
12,Cc1cccc(OCC(=O)N(Cc2cccs2)C2CCS(=O)(=O)C2)c1C (centres undefined),3
13,CCOC(=O)C1(c2ccccc2)NC(c2ccc(N(C)C)cc2)C2C(=O)N(C)C(=O)C21 (centres undefined),0
14,CCCc1cc(C(=O)Nc2ccccc2SC)no1,0
15,O=C(NCCCN1CCCC1=O)c1cncc(Br)c1,0
16,C(=N\n1cnnc1)/c1cccc(OCCOc2ccccc2)c1,0
17,CCN(CC)CCCC1(CN)OCCc2ccccc21 (centres undefined),0
18,COc1ccc(C)cc1S(=O)(=O)N(C)CC(=O)Nc1ccc2c(c1)OCCO2,2
19,Cc1nc(CNS(=O)(=O)c2cc(C)c(C)cc2C)cs1,1
20,Cn1c(=O)[nH]c(=O)c2c1nc(Br)n2CCCSc1nc2ccccc2o1,0

row,SMILES,inhibition [%]
1,COc1cc2c(=O)n(Cc3ccccc3)c(=O)n(CC(=O)NCc3ccco3)c2cc1OC,7
2,O=C(c1cnn2c1NC(c1ccco1)CC2C(F)(F)F)N1CCN(c2cccc(Cl)c2)CC1 (centres undefined),4
3,CCC1(NC(C)=O)CC2CC1CC2NC(C)=O (centres undefined),0
4,Cc1ccc(NC(=O)c2ccco2)c(NC(=O)c2cccs2)c1,0
5,COC(=O)c1ccc(NC(=O)CN2CCCC2)cc1,0
6,COc1cccc(C2C(C(=O)c3cc4ccccc4o3)=C(O)C(=O)N2CCN(C)C)c1OC (centres undefined),1
7,O=C(Nc1cccc(C(F)(F)F)c1)c1ccco1,0
8,COc1cccc(C(=O)n2cnnc2N)c1OC,4
9,Cc1ccc(OCC(O)CN2C(=O)NC(C)(C)C2=O)cc1C (centres undefined),2
10,Cc1ccc(S(=O)(=O)Nc2cc(C(=O)O)ccc2N2CCCCC2)cc1,0
11,CCOC(=O)C1CCN(C(=O)Nc2ccc3snnc3c2)CC1,6
12,Cc1ccc(N2C(N)=NC(N)=NC23CCCC3)c(C)c1,3
13,CC(=O)Nc1ccc2nc(-c3cccnc3)[nH]c2c1,0
14,O=C(NCCCNC(=O)c1ccccn1)c1ccccn1,12
15,COc1ccc(Br)cc1CNC(=O)CCc1nc(-c2ccc(C)cc2)no1,4
16,COc1ccc(CNc2oc(-c3cccc4ccccc34)nc2C#N)cc1,0
17,CCOc1cc(NC(=O)c2ccccn2)c(OCC)cc1NC(=O)CC(C)C,11
18,COc1cc(NS(=O)(=O)N2CCCC2)cc(OC)c1OC,0
19,C#CCSc1nc(-c2cccs2)ccc1C#N,0
